Assay results taken from ChEMBL document CHEMBL4296182, “CO-ADD screening of NIH NCI Diversity Set V”.
For part of these data: Measured potencies and affinities stand elsewhere.

What was measured:
Staphylococcus aureus = assay: Antibacterial activity against Staphylococcus aureus MRSA ATCC 43300 (CO-ADD:GP_020); MIC in CAMBH media using NBS plates, by Resazurin F(560/590); format: functional; conditions: Concentration 20 uM, ASSAY_TEST Inhibition of Bacterial Growth, detection method Resazurin, Fluorescence (ex560/em590), MEDIA CAMHB, plate type 384well, CORNING #3640, time 18 hr
Acinetobacter baumannii = assay: Antibacterial activity against Acinetobacter baumannii ATCC 19606 (CO-ADD:GN_034); MIC in CAMBH media using NBS plates, by Resazurin F(560/590); format: functional; conditions: Concentration 20 uM, ASSAY_TEST Inhibition of Bacterial Growth, detection method Resazurin, Fluorescence (ex560/em590), MEDIA CAMHB, plate type 384well, CORNING #3640, time 18 hr
Escherichia coli = assay: Antibacterial activity against Escherichia coli ATCC 25922 (CO-ADD:GN_001); MIC in CAMBH media using NBS plates, by Resazurin F(560/590); format: functional; conditions: Concentration 20 uM, ASSAY_TEST Inhibition of Bacterial Growth, detection method Resazurin, Fluorescence (ex560/em590), MEDIA CAMHB, plate type 384well, CORNING #3640, time 18 hr
Klebsiella pneumoniae = conditions: Concentration 20 uM; ASSAY_TEST Inhibition of Bacterial Growth; detection method Absorption (OD600); MEDIA CAMHB; plate type 384well; NBS; CORNING #3640; time 18 hr
Candida albicans = conditions: 20 µM
Cryptococcus neoformans = conditions: Concentration 20 uM; ASSAY_TEST Inhibition of Fungal Growth; detection method Resazurin; Absorption (OD600-OD570); plate type 384well; NBS; CORNING #3640

Structure (SMILES) | Inhibition (Staphylococcus aureus) [%] | Inhibition (Acinetobacter baumannii) [%] | Inhibition (Escherichia coli) [%] | Inhibition (Klebsiella pneumoniae) [%] | Inhibition (Candida albicans) [%] | Inhibition (Cryptococcus neoformans) [%]
Oc1cc(-n2cccn2)c(O)cc1-n1cccn1 | 6.47 | 8.87 | -3.84 | 16.86 | 25.5 | -4.6
O=C1NC(=O)C2(CCc3ccccc32)N1 (centres undefined) | -0.71 | -7.84 | 5.32 | 9.04 | 4.28 | 0.2
CC(=O)[C@H]1CC[C@H]2[C@@H]3CCC4=CC(=O)CC[C@]4(C)[C@@]3(F)[C@@H](O)C[C@]12C | 0.89 | -16.68 | 9.76 | 7.06 | 0.8 | -7.75
Cc1c(O)cnc2nn(-c3ccccc3)c(=N)n12 | 11.23 | 10.25 | 2.75 | 9.94 | 3.98 | -5.13
Cc1ccc2c(c1)c1ccc3c(c1n2C)C(=O)C=CC3=O | 2.62 | -23.42 | 6.78 | 6.78 | 22.6 | 22.59
N=C(N)Nc1ccc(NC(=N)N)cc1 | 18.17 | -6.06 | 9.96 | 17.17 | -1.51 | -0.62
c1ccc(-n2ncc3cccnc32)cc1 | 6.65 | -2.45 | 7.04 | 9.31 | -0.36 | -9.65
CCOC(=O)c1csc(-c2ccc(COC(=O)c3ccccc3)o2)n1 | 13.59 | 3.92 | -0.69 | 10.14 | 4.97 | -13.35
Cc1cccc(N2CCN(CC(O)COc3ccccc3Cl)CC2)c1 (centres undefined) | 6.25 | 7.51 | 7.94 | 12.03 | -0.3 | -18.69
COc1ccc(-c2cc3ccccc3[nH]2)cc1 | 28.13 | -0.84 | 12.2 | 0.29 | -0.93 | -13.44
COc1cc2c(cc1OC)[N+]([O-])=C(c1ccccc1)C2=O | 11.49 | -5.23 | 9.41 | -2.97 | 13.8 | -4.84
O=c1c(O)cccc2cc(O)c(O)c(O)c12 [PURPUROGALLIN] | -28.9 | 1.69 | 13.14 | 21.3 | 53.6 | -25.98
Clc1ccc(-c2nc(-c3cc4cc(Cl)ccc4o3)cs2)cc1 | -3.66 | 8.53 | 11.7 | 9.81 | 1.45 | -4.29
COc1cc2c(c(OC)c1O)C(=O)CO2 | -11.73 | -8.29 | -0.75 | 1.47 | 3.59 | -3.51
Oc1c(Cl)cc(Cl)cc1C1Nc2ccccc2-n2cccc21 (centres undefined) | 8.71 | 9.53 | -0.55 | 11.09 | 1.7 | -0.72
Cc1cc(/C=C2\SC(=S)NC2=O)cc(C)c1O | -3.17 | -16.06 | 6.56 | 6.27 | 8.55 | -10.24
Oc1ncnc(CN2CCCCC2)c1O | 7.4 | 1.82 | 7.79 | 2.35 | -1.92 | -11.85
C1CCC(NC2=NCCO2)CC1 | -4.28 | -18.87 | 9.63 | 6.74 | -0.27 | -10.7
CSc1cccc(NC(=O)N2CCN(C)CC2)c1 | 0.63 | -10.8 | 6.03 | 6.8 | 3.78 | -18.46
COC(=O)Nc1csc2c1NC(=O)CCCC2 | 9.05 | -9.14 | 10.25 | 10.74 | 1.85 | -7.13
CN1CCc2ccccc2C1Cc1ccccc1NC(=O)c1sc2ccccc2c1Cl (centres undefined) | 1.84 | -6.84 | 0.33 | 11.11 | 2.39 | -3.5
O=[N+]([O-])c1cccc(/C=C/c2ccccn2)c1 | 0.18 | -2.22 | 10.58 | 8.63 | 0.08 | -13.12
Cc1cccc(Nc2sc(C(=O)c3cc4cc(Cl)ccc4o3)c(N)c2C#N)c1 | 1.46 | -13.03 | 6.28 | 5.96 | 0.06 | 37.64
O=C(O)c1ccc(N2CCCCC2)cc1O | 7.99 | -7.54 | 7.11 | 12.65 | 8.64 | -11.23
CCn1c(=O)n(C)c2c(=O)n(C)c(=O)n(C)c21 | -2 | -10.53 | 11.39 | 6.07 | -0.98 | -11.25

Structure (SMILES) | Inhibition (Staphylococcus aureus) [%] | Inhibition (Acinetobacter baumannii) [%] | Inhibition (Escherichia coli) [%] | Inhibition (Klebsiella pneumoniae) [%] | Inhibition (Candida albicans) [%] | Inhibition (Cryptococcus neoformans) [%]
CCCNC(=O)c1ccccc1C(=O)NC1(C(=O)NCCC)CCCC1 | 14.23 | 6.45 | 3.42 | 12.55 | -0.46 | -3.84
OCC1CCCC(n2cnc3c(S)ncnc32)O1 (centres undefined) | 9.66 | 5.96 | 6.02 | 14.91 | 14 | -13.51
Nc1ncncc1-c1ccc2ccccc2c1 | 8.62 | 6.7 | 0.44 | 17.13 | 5.79 | -7.84
CCOc1ccc(NC(=O)Nc2cc(C(C)C)ccc2C)cc1 | -18.22 | 0.23 | -12.49 | 0.84 | 0.78 | 21.16
Nc1[nH]nc2nc(-c3ccccc3)nc(O)c12 | -2.47 | -10.04 | 2.06 | 6.75 | -0.22 | -3.34
Oc1ccc(Cl)nn1 | 1.52 | -4.23 | 4.23 | 8.48 | 0.96 | 1.34
O=C(c1ccc(O)cc1)c1ccc(C(=O)c2ccc(O)cc2)cc1 | 20.54 | 4.24 | 2.65 | 14.45 | 3.86 | -7.33
O=S(=O)(O)c1ccc2c(c1)C(C(Cl)(Cl)Cl)OC(C(Cl)(Cl)Cl)O2 (centres undefined) | 10.71 | -8.34 | 18.82 | 1.9 | -0.48 | -7.32
Nc1cc(-c2ccccc2)ccc1O | 13.15 | -7.9 | 6.67 | 17.45 | 4.12 | -0.33
Cc1cccc(C)c1NC(=O)Nc1ccc(S(N)(=O)=O)cc1 | -3.68 | 5.47 | 8.39 | 5.63 | 0.87 | -12.09
Cc1ccc(Nc2nc(Cl)nc3ncn(C)c23)c(C)c1 | 8 | 11.23 | -0.86 | 14.74 | 2.26 | -7.52
C[C@@]1(c2ccccc2)O[C@@H]2C[C@H]3[C@@H]4CCC5=CC(=O)C=C[C@]5(C)[C@@]4(F)[C@@H](O)C[C@]3(C)[C@]2(C(=O)CO)O1 [AMCINAFIDE] | 5.72 | -8.64 | 8.97 | 3.86 | 4.92 | -9.65
O=C(/C=C/c1ccc(Cl)s1)c1ccc(Cl)s1 | 14.77 | 5.48 | -1.03 | 0.02 | 4.39 | -6.98
Cc1cccc(NC2=C(C#N)C(=O)NC3(CCCC3)S2)c1 | -0.83 | -3 | -9.49 | 8.76 | 11 | 1.34
CC(C)c1cc(C(F)(F)F)nc(NNc2nc(C(C)C)cc(C(F)(F)F)n2)n1 | 18.88 | -11.48 | 9.37 | 26.13 | 9.95 | -5.35
O=C(Nc1cccc(Cl)c1)Nc1nccs1 | 1.33 | -6.03 | 8.66 | 7.36 | 3.47 | -22.98
CC(=O)[C@@]1(O)[C@H](C)C[C@H]2[C@@H]3C=C(C)C4=Cc5c(cnn5-c5ccccc5)C[C@]4(C)[C@H]3[C@@H](O)C[C@@]21C | 3.25 | -8.97 | 7.95 | 0.96 | 4.25 | -3.62
COC1OC(CO)C(N=C(C)C)C1O (centres undefined) | -11.36 | -14 | 0.14 | 2.78 | 0.83 | -10.33
O=[N+]([O-])c1ccc2[nH]c3nc4ccccc4nc3c2c1 | 17.59 | 16.49 | -1.33 | -1.62 | 5.48 | 44.37
CCOC(=O)c1c(C)c(C(=O)OCC)n(C)c1C | 8.23 | 6.43 | -8.3 | 6.99 | 4.68 | 10.56
N#C/C(=C\c1cccnc1)c1ccc(Br)cc1 | -11.66 | -1.77 | -11.06 | 8.56 | 35.8 | -4.26
O=C1c2ccccc2C(=Cc2cccnc2)c2ccccc21 | 8.79 | -7.39 | 6.86 | 10.23 | 9.01 | -9.38
CCc1cccc2[nH]c3cc([N+](=O)[O-])ccc3c12 | 6.44 | 1.17 | 2.96 | -4.47 | 9.1 | 12.93
COc1ccc2c3c([nH]c2c1)[C@H]1C[C@H]2[C@H](C[C@@H](O)[C@H](OC)[C@H]2CO)CN1CC3 | 17.92 | 7.85 | -1.49 | 7.11 | -0.63 | -8.29
